Bioassay records: PubChem BioAssay, Center for Chemical Genomics, University of Michigan
Many of the other results were omitted from the sample, so hits are more common in it than they were.
Dicer processing: inhibitors of Dicer pre-microRNA processing, primary screen, biochemical, cat-ELCCA, chemiluminescence; 47,000 tested, 6% active; cat-ELCCA pre-miR-21 Dicer processing; stronger effect = higher value; Endoribonuclease Dicer (Homo sapiens), Q9UPY3; z-score at 25 µM; in the data active = z-score above about 3, passing the limit was not always enough;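 note: higher signal means more uncleaved substrate so more Dicer inhibition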
Numbers stand for hits; - = inactive.

SMILES	Dicer processing
O=C(Nc1ccccc1)Oc1cccc(F)c1OC(=O)Nc1ccccc1	3.4
NC(=O)c1sc(-c2ccccc2)cc1NS(=O)(=O)c1ccc(F)cc1	-
NNC(=O)c1nn(-c2ccccc2)c(=O)cc1O	-
COc1ccc(OC)c(C2C(C#N)=C(N)Oc3n[nH]c(C)c32)c1 (centres undefined)	-
CCN1C(=O)C2(/C(=C(/O)c3ccc(F)cc3)C(=O)C(=O)N2CCN2CCOCC2)c2ccccc21 (centres undefined)	5.7
CCOC(=O)c1c(S(=O)(=O)Nc2ccccc2)c(-c2ccccc2)n(-c2ccccc2)c1C	-
CCOc1ccc(N2C(=O)CC(NCc3ccco3)C2=O)cc1 (centres undefined)	-
Cc1ccc(C)c(COc2ccc(C)nc2[N+](=O)[O-])c1	-
CS/C(=N/S(=O)(=O)c1ccccc1)NNC(=O)c1ccc(Cl)cc1	-
O=C(/C=C/Nc1ccc(Cl)cc1Cl)C(F)(F)F	-
CCCCOc1cccc(C2c3c(oc4ccccc4c3=O)C(=O)N2c2ccccn2)c1 (centres undefined)	3.24
Clc1ccc(C2CC(c3ccccc3)=NN2c2ccccc2)cc1 (centres undefined)	-
COc1ccc2nc3ccccc3c(N)c2c1	3.98
O=C(CSc1nc2ccccc2c(=O)n1Cc1ccco1)c1ccccc1	-
CCCN1C(=O)C2(/C(=C(/O)c3ccc(C)cc3)C(=O)C(=O)N2CCN(C)C)c2ccccc21 (centres undefined)	-
O=c1cc(C(F)(F)F)nc(C2CC2)[nH]1	-
CCC(C)OC(=O)COc1ccc2c(=O)c(Oc3cc(C)ccc3C)coc2c1 (centres undefined)	-
Cc1n[nH]c(C)c1Sc1n[nH]c(=O)[nH]c1=O	-
CC(=O)Oc1ccc2occ(C(=O)c3ccc(Cl)cc3)c2c1	-
Cc1cc(C)c2c(N)c(C(=O)c3ccc(-c4ccccc4)cc3)sc2n1	-
COC(=O)c1ccc(OC(=O)c2sc3ccccc3c2Cl)cc1	-
O=S(=O)(c1ccc2c(c1)CCO2)N1CCC2(CC1)OCCO2	-
COc1ccc(CCN2C(=O)C(Oc3ccccc3)C2c2ccc3c(c2)OCO3)cc1 (centres undefined)	3.4
O=C(CN1C(=O)c2cccc3cccc(c23)C1=O)N1CCOCC1	-
Cc1onc(-c2c(Cl)cccc2Cl)c1N	-
SMILES	Dicer processing
COc1ccc(OC)c(S(=O)(=O)N(C(=O)c2cccnc2)c2ccc3oc(=O)sc3c2)c1	-
Nc1ccc2oc(-c3cccc(-c4nc5cc(N)ccc5o4)n3)nc2c1	-
O=C(O)Cn1c(SCc2ccccc2)nc2ccccc21	-
Cc1ccc(-n2[nH]c(C)c(C=Nc3ccc(Cl)cc3)c2=O)cc1	-
CCOCCOC(=O)C1=C(C)NC2=C(C(=O)CC(c3ccccc3)C2)C1c1ccc(F)cc1 (centres undefined)	-
CSc1scc(-c2cccc(Cl)c2)c1C#N	-
CCOC(=O)NC(=O)c1ccc2ccccc2n1	-
CC(C)C(=O)NNc1cc(C(F)(F)F)ccn1	-
Cc1nn(C)c2ncc3c(=O)n(Cc4ccc(Cl)cc4)n(C)c3c12	-
O=C(NNC(=S)Nc1cc(C(F)(F)F)cc(C(F)(F)F)c1)c1ccc[nH]1	-
COc1ccccc1NC(=S)Nc1ccccn1	-
CCOC(=O)Cn1c(-c2ccccn2)nc2ccccc21	-
Cc1ccc(Nc2nc3ccccc3s2)c(C)c1	-
CC(=O)Nc1ccc(C(=O)CSc2n[nH]c(=O)n2-c2ccccc2C(F)(F)F)cc1	-
CCCCC#Cc1cncc(C(=O)N/N=C/c2ccccc2)c1	-
O=C1CC(c2ccccc2)CC(=O)N1c1ccc(Oc2ccc(Cl)cc2)cc1	-
CCN1C(=O)C2(/C(=C(/O)c3ccc(OC)cc3)C(=O)C(=O)N2CCCN(C)C)c2ccccc21 (centres undefined)	3.3
Cc1c(N2C(=O)c3cccc4cccc(c34)C2=O)c(=O)n(-c2ccccc2)n1C	4.37
CCN(/C=C/c1nnnn1-c1ccc(Cl)cc1)c1ccccc1	3.25
S=C(NCCc1ccccc1)Nc1cc(Cl)c(Cl)cc1Cl	4.65
Cc1nn(C(=O)c2ccc(Cl)cc2)c(C)c1Cc1c(F)cccc1Cl	-
CCOC(=O)C1=C(C)NC2=C(C(=O)CC(c3ccccc3)C2)C1c1ccc(C)o1 (centres undefined)	-
CC(C)(C)c1ccccc1NC(=O)Nc1nc(-c2ccc(F)c(F)c2)cs1	3.7
Clc1cccc(Cl)c1CSC1=NCCCN1C1CCCCC1	-
CCCCOC(=O)Oc1ccc2c(=O)c(Oc3ccc(C)cc3)coc2c1	3.55
SMILES	Dicer processing
CSc1ssc(=Nc2ccc(Cl)cc2)c1-c1ccccc1	-
CCOC(=O)c1cnc(N2CCOCC2)nc1N	-
NC(=O)CCOC1CCN(Cc2ccccc2)CC1	-
Cc1ccc(-c2cn3c4ccccc4nc3n2CCN2CCOCC2)cc1	-
Nc1ccc(-c2nc3ccc(-c4nc5ccc(N)cc5[nH]4)cc3[nH]2)cc1	-
COC(=O)C1=C(C)NC(C)=C(C(=O)OC)C1c1cccc(C)n1	-
C=CCOc1ccc(C2c3c(oc4cc(C)c(C)cc4c3=O)C(=O)N2CCOC)cc1OC (centres undefined)	-
COc1ccc(C(=O)/C(C#N)=N/Nc2cccc(Cl)c2Cl)cc1	8.3
CNC(=O)c1cccc2cccc(I)c12	-
CCOC(=O)C1=C(Nc2ccc(OC(=O)Nc3ccccc3)cc2)C(=O)N(C(C)(C)C)C1	-
CC1=CC(C)(C)Nc2ccc(OC(=O)c3cccc(Br)c3)cc21	3.1
CCOC(=O)C1=C(C)NC2=C(C(=O)CCC2)C1c1cc2c(cc1Cl)OCO2 (centres undefined)	-
Cc1ccc(/C=N/NC(=O)Cn2nc3n(c2=O)-c2ccccc2SC3)o1	-
O=C(CSc1nc2ccccc2nc1N1CCOCC1)N1CCOCC1	4.9
COc1ccccc1Nc1nc(C)cs1	-
CSc1ccc(C2C(C(=O)OC3CCCCC3)=C(C)NC3=C2C(=O)CCC3)cc1 (centres undefined)	-
Cn1nccc1C(=O)Nc1ccc(Cl)cc1	-
CC(C(=O)NNC(=S)NCC1CC1)n1nnc(N2CCOCC2)n1 (centres undefined)	3.88
CC1SC(c2cccnc2)N(c2ccc(F)cc2F)C1=O (centres undefined)	-
CCOc1ccc2nc(SC3CC(=O)N(c4cc(OC)ccc4OC)C3=O)sc2c1 (centres undefined)	-
Clc1cccc(CN2CCN(Cc3ccncc3)CC2)c1	-
Oc1ccc(-c2csc(Cc3c[nH]c4ccccc34)n2)cc1O	5.6
O=C(CN1c2cccc3cccc(c23)S1(=O)=O)Nc1cccc(Br)c1	-
CC(C)(C)NS(=O)(=O)c1cc2c(c([N+](=O)[O-])c1)-c1c(cc(S(=O)(=O)NC(C)(C)C)cc1[N+](=O)[O-])C2=O	-
O=C(O)c1c(-c2ccccc2)c2oc3ccccc3c2[nH]c1=O	4.4
SMILES	Dicer processing
COc1ccc(/C(O)=C2\C(=O)C(=O)N(CCCN(C)C)C2c2ccccc2)cc1 (centres undefined)	-
O=C(CN1C(=O)c2cccc3cccc1c23)N1CCN(c2ccc(F)cc2)CC1	-
Cn1ccnc1SCC(=O)Nc1nc(-c2ccc(Cl)cc2)cs1	-
O=C(O)c1ccc(N2C(=O)C3C4c5ccccc5C(c5ccccc54)C3C2=O)cc1Cl (centres undefined)	-
Cn1c(=O)c(Nc2ccccc2)c2c3c(cccc31)C(=O)c1ccccc1-2	3.3
COC(=O)c1nc2nc(C)cc(C)n2n1	-
CN1c2ccccc2C(=O)/C(=C\Nc2ccccn2)S1(=O)=O	-
CS(=O)(=O)Nc1ccc(S(=O)(=O)Nc2ncccn2)cc1	-
